Some compounds were tested as several samples or in several runs, with calls that do not always agree. Active and inactive are the calls of the source. The calls were made as follows: active = hit-call score of the fitted dose curve at least 0.9, where 1 is the maximum; inactive = score below 0.9.

What all share (details): primary human HUVEC with PBMC; actives raise or lower the signal
Assay [1] can be described thus: BSK_LPS_PGE2: BioMAP Diversity Plus: LPS Assay for Prostaglandin E2 (PGE2) Biomarker Activity (AID 2283082).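 As to AC50: secreted prostaglandin E2 measured by ELISA in LPS-stimulated co-culture.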 A digest of the protocol: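 Primary human endothelial cells and blood mononuclear cells, co-cultured with LPS, receive test chemical; PGE2 ELISA follows at 24 h, with SRB-stained parallel cultures flagging cytotoxicity.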
Read-out in assay [2]: Macrophage colony-stimulating factor (MCSF), CSF1 (gene 1435)
The assay can be described thus: BSK_LPS_MCSF: BioMAP Diversity Plus: LPS Assay for Macrophage colony-stimulating factor (MCSF) Biomarker Activity (AID 2283083). A digest of the protocol:
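Bidirectional fit versus DMSO of ELISA-measured M-CSF in co-cultured human umbilical vein endothelial cells and PBMC, sampled 24 h after dosing.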

Read-out in assay [3]: Tissue Factor, F3 (gene 2152)
Description: BSK_LPS_TissueFactor: BioMAP Diversity Plus: LPS Assay for Tissue Factor Biomarker Activity (AID 2283084). In a few lines:
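Read-out: CD142 ELISA, 24 h. System: LPS-driven human endothelial/PBMC co-culture. Analysis: up- or down-signal fitted against DMSO.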

Read-out in assay [4]: Tumor necrosis factor (Homo sapiens) (UniProt P01375)
The assay can be described thus: BSK_LPS_TNFa: BioMAP Diversity Plus: LPS Assay for Tumour Necrosis Factor alpha (TNFa) Biomarker Activity (AID 2283085).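 As to AC50: TNFa protein level quantified by ELISA in the co-culture.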 A digest of the protocol: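 ELISA-based TNFa endpoint in a human endothelial–PBMC co-culture sampled 24 h post-exposure. Curves were fitted in both directions using DMSO as baseline of activity.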

Read-out in assay [5]: Vascular cell adhesion molecule 1 (VCAM1), VCAM1 (gene 7412)
Description: BSK_LPS_VCAM1: BioMAP Diversity Plus: LPS Assay for Vascular cell adhesion molecule 1 (VCAM1) Biomarker Activity (AID 2283086). A digest of the protocol: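 Measured by ELISA: VCAM-1 in LPS-activated HUVEC/PBMC co-cultures 24 h after treatment. Values reflect bidirectional fitting with DMSO as baseline.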

Read-out in a further assay: CD38, CD38 (gene 952)
The assay can be described thus: BSK_SAg_CD38: BioMAP Diversity Plus: SAg Assay for CD38 Biomarker Activity (AID 2283087). A digest of the protocol:
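Measures CD38 on a human endothelial/PBMC co-culture driven by SEB and TSST-1, 24 h after compound exposure, using ELISA with fluorescence detection; DMSO defines baseline for bidirectional curve fitting.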

Read-out in a further assay: CD40, CD40 (gene 958)
The assay can be described thus: BSK_SAg_CD40: BioMAP Diversity Plus: SAg Assay for CD40 Biomarker Activity (AID 2283088). In a few lines: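 Endpoint derived by fitting increases or decreases versus DMSO controls. CD40 is detected by fluorescence ELISA in a human vascular co-culture of endothelium and PBMC at 24 h.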

Read-out in the next assay: CD69, CD69 (gene 969)
The assay can be described thus: BSK_SAg_CD69: BioMAP Diversity Plus: SAg Assay for CD69 Biomarker Activity (AID 2283089).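 As to AC50: cell surface CD69 protein quantified by ELISA with fluorescence detection.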 In a few lines: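 Endothelial/PBMC co-culture; chemical added; 24 h incubation; CD69 ELISA with fluorescence detection; bidirectional fit vs DMSO.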

Read-out in assay [6]: Monocyte Chemoattractant Protein-1 (MCP1), CCL2 (gene 6347)
Description: BSK_SAg_MCP1: BioMAP Diversity Plus: SAg Assay for Monocyte Chemoattractant Protein-1 (MCP1) Biomarker Activity (AID 2283090). A digest of the protocol:
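Values derive from bidirectional fitting of ELISA-measured MCP1 against DMSO controls. Readings were taken 24 h after dosing human vascular endothelial cells co-cultured with peripheral blood mononuclear cells under superantigen stimulation.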

Read-out in assay [7]: E-selectin (Homo sapiens) (UniProt P16581)
Description: BSK_SAg_Eselectin: BioMAP Diversity Plus: SAg Assay for Eselectin Biomarker Activity (AID 2283091). A digest of the protocol: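 Endpoint values derive from bidirectional fitting relative to DMSO, using ELISA-measured E-selectin in a human vascular co-culture (umbilical vein endothelium plus PBMC) sampled 24 h after dosing.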

Chain of E-selectin (Homo sapiens) (P16581 whole entry, looked up): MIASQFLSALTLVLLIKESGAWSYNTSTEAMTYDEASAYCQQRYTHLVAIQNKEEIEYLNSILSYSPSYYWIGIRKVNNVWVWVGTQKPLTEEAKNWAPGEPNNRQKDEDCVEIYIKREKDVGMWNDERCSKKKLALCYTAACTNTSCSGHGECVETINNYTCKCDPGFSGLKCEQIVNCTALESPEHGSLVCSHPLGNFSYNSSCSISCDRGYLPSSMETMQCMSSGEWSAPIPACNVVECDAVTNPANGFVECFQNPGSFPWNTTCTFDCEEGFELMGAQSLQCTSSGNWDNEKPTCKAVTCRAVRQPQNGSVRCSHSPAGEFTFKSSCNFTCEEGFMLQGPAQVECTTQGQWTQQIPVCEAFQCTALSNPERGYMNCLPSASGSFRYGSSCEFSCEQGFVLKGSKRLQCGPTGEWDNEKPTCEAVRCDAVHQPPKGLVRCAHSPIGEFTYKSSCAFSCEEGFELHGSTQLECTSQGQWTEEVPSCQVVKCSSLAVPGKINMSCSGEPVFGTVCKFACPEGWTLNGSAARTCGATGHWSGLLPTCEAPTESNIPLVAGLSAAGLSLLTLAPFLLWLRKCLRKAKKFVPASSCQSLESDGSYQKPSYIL
Chain of Tumor necrosis factor (Homo sapiens) (P01375 whole entry, looked up): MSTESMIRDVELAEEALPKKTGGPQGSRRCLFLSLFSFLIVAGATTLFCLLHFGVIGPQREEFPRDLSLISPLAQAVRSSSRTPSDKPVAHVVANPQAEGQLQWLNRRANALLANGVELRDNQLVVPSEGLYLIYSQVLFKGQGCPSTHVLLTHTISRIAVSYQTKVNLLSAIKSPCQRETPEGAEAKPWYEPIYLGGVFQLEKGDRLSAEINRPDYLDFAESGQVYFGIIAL

With `CSC(=O)c1cccc2nnsc12`, the outcome in assay [1] is “inactive”; in [2], “inactive”; in assay [3], “inactive”; in [5], “inactive”; with CD38, CD38 (gene 952), “inactive”; with CD40, CD40 (gene 958) it was “inactive”. The outcome is “inactive” with CD69, CD69 (gene 969); “inactive” in [6]; “inactive” in assay [7]. Further, in assay [4], the AC50 was 4.96 µM (active).
Turning to `CCOC(=O)NCCOc1ccc(Oc2ccccc2)cc1`, the result in assay [1], in assay [3], in assay [4] and in assay [5] was inactive. For the same compound, the half-maximal activity concentration (AC50) in [2] was 14.7 µM (active); in the assay with CD38, CD38 (gene 952), 29.1 µM (active); with CD40, CD40 (gene 958), 14.5 µM (active); with CD69, CD69 (gene 969) it was 25.3 µM (active); in assay [6], 26.9 µM (active); in [7] it was 31.8 µM (active).
In the case of `CCC(O)=C1C(=O)CC(C(=O)O)CC1=O` (stereo not drawn), the outcome in [1] is “inactive”; in [2], “inactive”; in assay [3] it was “inactive”; in assay [4] it was “inactive”; in [5] it was “inactive”; in the assay with CD38, CD38 (gene 952), “inactive”. For the same compound, the outcome in the assay with CD40, CD40 (gene 958) is “inactive”; with CD69, CD69 (gene 969), “inactive”; in assay [6] it was “inactive”; in assay [7] it was “inactive”.
`OB(O)O`: the outcome is “inactive” in assay [1]; “inactive” in assay [2]; “inactive” in [3]; “inactive” in assay [4]; “inactive” in [5]; “inactive” with CD38, CD38 (gene 952). Besides, the outcome with CD40, CD40 (gene 958) is “inactive”; with CD69, CD69 (gene 969), “inactive”; in [6] it was “inactive”; in assay [7], “inactive”.
Turning to `COCCO`, the outcome is “inactive” in assay [1]; “inactive” in assay [2]; “inactive” in assay [3]; “inactive” in assay [4]; “inactive” in assay [5]; “inactive” with CD38, CD38 (gene 952). In addition, the outcome with CD40, CD40 (gene 958) was “inactive”; with CD69, CD69 (gene 969) it was “inactive”; in assay [6], “inactive”; in assay [7], “inactive”.
On to `COC(=O)c1ccccc1C(=O)O`, for which the outcome in [1] was “inactive”; in assay [2], “inactive”; in assay [3], “inactive”; in assay [4], “inactive”; in assay [5], “inactive”; in the assay with CD38, CD38 (gene 952), “inactive”. Also, the outcome in the assay with CD69, CD69 (gene 969) was “inactive”; in [6], “inactive”. For the same compound, the AC50 with CD40, CD40 (gene 958) was 6.97 µM (active); in assay [7], 5.96 µM (active).
For the compound `CCNc1nc(N)nc(Cl)n1`, the outcome was “inactive” in assay [1]; “inactive” in assay [2]; “inactive” in [3]; “inactive” in assay [5]; “inactive” with CD38, CD38 (gene 952); “inactive” with CD40, CD40 (gene 958). In addition, the outcome with CD69, CD69 (gene 969) was “inactive”; in assay [6], “inactive”; in assay [7], “inactive”. The concentration at half-maximal activity (AC50) in assay [4] is 14.3 µM (active).
Regarding `CCC(C)OC(=O)N1CCCCC1CCO` (stereo not drawn), the outcome was “inactive” in assay [1]; “inactive” in assay [2]; “inactive” in assay [3]; “inactive” in assay [4]; “inactive” in [5]; “inactive” with CD38, CD38 (gene 952). Moreover, the outcome was “inactive” with CD40, CD40 (gene 958); “inactive” with CD69, CD69 (gene 969); “inactive” in [6]; “inactive” in [7].
As to `COc1c(Cl)ccc(Cl)c1C(=O)O`, the outcome in assay [1] was “inactive”; in [2], “inactive”; in assay [3], “inactive”; in [4] it was “inactive”; in assay [5], “inactive”; in the assay with CD38, CD38 (gene 952) it was “inactive”. Moreover, the outcome was “inactive” with CD40, CD40 (gene 958); “inactive” with CD69, CD69 (gene 969); “inactive” in assay [7]. Also, the AC50 in [6] is 11.8 µM (active).
`COc1nc(C)nc(NC(=O)NS(=O)(=O)c2ccccc2OCCCl)n1`: the outcome in assay [1] was “inactive”; in [2], “inactive”; in assay [3], “inactive”; in assay [4] it was “inactive”; in assay [5], “inactive”; in the assay with CD38, CD38 (gene 952) it was “inactive”. Further, the outcome is “inactive” with CD40, CD40 (gene 958); “inactive” with CD69, CD69 (gene 969); “inactive” in assay [6]; “inactive” in assay [7].
For the compound `S=C(S)NCCNC(=S)S.[Mn+2].[S-]C([S-])=NCCN=C([S-])[S-].[Zn+2]`, the outcome in [1] is “inactive”; in [2], “inactive”; in [3] it was “inactive”; in assay [4], “inactive”; in assay [5], “inactive”; with CD38, CD38 (gene 952) it was “inactive”. Besides, the outcome with CD40, CD40 (gene 958) was “inactive”; in the assay with CD69, CD69 (gene 969) it was “inactive”; in assay [6] it was “inactive”; in [7], “inactive”. Moreover, the AC50 in assay [4] is 2.39 µM (active); in assay [5] it was 8.85 µM (active); in assay [7], 12.4 µM (active).
As for `C=CCOC(Cn1ccnc1)c1ccc(Cl)cc1Cl` (stereo not drawn), the AC50 is 0.27 µM (active) in assay [1] and 32.9 µM (active) in [7]. Further, the outcome is “inactive” in [2]; “inactive” in assay [3]; “inactive” in [4]; “inactive” in [5]; “inactive” in the assay with CD38, CD38 (gene 952); “inactive” with CD40, CD40 (gene 958). For the same compound, the outcome was “inactive” in the assay with CD69, CD69 (gene 969) and “inactive” in assay [6].
Regarding `COC(=O)c1c(Cl)nn(C)c1S(=O)(=O)NC(=O)Nc1nc(OC)cc(OC)n1`, the outcome in [1] is “inactive”; in [2], “inactive”; in [3] it was “inactive”; in assay [4], “inactive”; in [5], “inactive”; with CD38, CD38 (gene 952), “inactive”. Also, the outcome in the assay with CD40, CD40 (gene 958) is “inactive”; with CD69, CD69 (gene 969), “inactive”; in assay [6], “inactive”; in assay [7], “inactive”.
Regarding `CCCCOCCOCCOCc1cc2c(cc1CCC)OCO2`, the outcome in assay [1] is “inactive”; in [2], “inactive”; in [3], “inactive”; in assay [5], “inactive”; with CD38, CD38 (gene 952), “inactive”; in the assay with CD40, CD40 (gene 958), “inactive”. Further, the outcome in the assay with CD69, CD69 (gene 969) was “inactive”; in assay [6], “inactive”; in assay [7], “inactive”. Moreover, the AC50 in assay [4] is 25.3 µM (active).
Consider `C[C@]12CC[C@@H]3c4ccc(O)cc4C[C@@H](CCCCCCCCCS(=O)CCCC(F)(F)C(F)(F)F)[C@H]3[C@@H]1CC[C@@H]2O` (stereo partly drawn), for which the outcome in assay [1] was “inactive”; in [2], “inactive”; in assay [3], “inactive”; in assay [4], “inactive”; in [5], “inactive”; in the assay with CD38, CD38 (gene 952), “inactive”. In addition, the outcome with CD40, CD40 (gene 958) is “inactive”; with CD69, CD69 (gene 969) it was “inactive”; in assay [6], “inactive”. Besides, the half-maximal activity concentration (AC50) in assay [7] is 3.51 µM (active).

As a reminder, the AC50 is the concentration at which the activity in the assay is half-maximal.

Values taken from PubChem BioAssay (EPA / NIEHS).
